These results are taken from PubChem BioAssay (NCI).

The panel holds about 83,000 compounds, 20% with a hit somewhere; the sample as a whole holds those more often.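 Results are percent growth after 48 hours of single-concentration exposure. 100 means growth as in untreated cells, lower positive values show inhibition; negative values down to -100 show cell death.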 Active and inactive are the calls of the source.

This assay relates to RPMI-8226 leukemia. Kind of assay: NCI-60 one-dose screen, 48 h (100 = growth as untreated, 0 = no growth, -100 = all killed). Conditions: 10 µM unless noted. How it is done: Growth inhibition of the RPMI-8226 human tumor cell line is measured as a screen for anti-cancer activity. Cells are grown in 96 well plates and exposed to the test compound for 48 hours. Compounds are tested at a single concentration, which is 10^-5 M for most compounds. The reported endpoint is percent growth (GI% or GIPRCNT), where numbers from 0 - 100% represent growth inhibition, and numbers from -100% - 0 represent cell death. For example, a value of 40 represents 60% growth inhibition. A value of 0 means no net growth occurred over the course of the experiment. A value of -40 indicates 40% of cells at the beginning of the experiment died by the end of the experiment. A value of -100 means all cells are dead at the end of the experiment.
NCI-60 Human Tumor Cell Lines Screen was performed using the standard one-dose NCI protocol, which is described in more detail at https://dtp.cancer.gov/discovery_development/nci-60/default.htm.
Compounds with GIPRCNT values below 10 were considered active. Activity score was based on GIPRCNT using the following formula: […]
Score is 0 for GIPRCNT values of 100 or above, 50 for GIPRCNT values of 0, and 100 for GIPRCNT values of -100.
As to `COc1cc(NC(=O)Nc2cnc(Nc3ccc(N4CCOCC4)cc3)nc2Oc2ccc(F)cc2)cc(OC)c1`, the growth was 81.3% (inactive). For `Cc1cc(Nc2nc(SCc3ccc(C(=O)Nc4ccc(F)cc4N)cc3)nn3cccc23)n[nH]1`, the growth is 13.1% (inactive). For `COC(=O)/C=C1\SC(=Nc2cccc(Cl)c2)N(CCc2c[nH]c3ccccc23)C1=O`, the growth is -25% (active). As for `O=c1[nH]c2ccccc2cc1-c1nc2ccncc2[nH]1`, the growth was -0.575% (active). The figure for `COC(=O)/C=C1\SC(=Nc2ccc(C(F)(F)F)cc2)N(CCc2c[nH]c3ccccc23)C1=O` is -22.5% (active). `CCc1c(C(=O)N[C@@H](C(=O)OCc2ccccc2)C(C)O)[nH]c2ccc(Cl)cc12` (stereo not given in full): the growth is 82.7% (inactive). Regarding `CCCCCCCCCCCCCC1=NCC[N+]1(CCO)Cc1ccccc1` (stereo not given), the growth was -47.2% (active).

Consider `O=C1Nc2ccc(Cl)cc2/C1=N/c1nc(-c2ccc(Cl)cc2)cs1`, for which the growth is -2.3% (active). Under `CCOC(=O)c1c(C)nc2c(c1N)/C(=C/c1ccc[nH]1)C(=O)N2Cc1ccc(C(F)(F)F)cc1` stands 104% (inactive); under `Cc1nn(-c2ccc(-c3ccc(OC(F)(F)F)cc3)cc2)c2nc(-c3ccccc3)nc(N)c12`, 118% (inactive); under `COc1ccc(Cc2nc(C#N)c(N3CCN(c4ccc(F)cc4)CC3)o2)cc1`, 93.3% (inactive).

Consider `COc1ccc(C(=O)c2cc(F)c(F)c(OC)c2F)cc1OC(=O)CCl`, for which the growth is 37.2% (inactive). Under `c1ccc(-c2n(Cc3ccc4ccccc4n3)cc[n+]2Cc2ccc3ccccc3n2)cc1` stands 0.454% (active); under `Nc1n[nH]c2cccc(C#Cc3cccc(NC(=O)c4cc(N5CCOCC5)cc(C(F)(F)F)c4)c3)c12`, 40.5% (inactive).

Consider `O=C(O)c1cn(C2CC2)c2cc(N3CCN(Cc4nnc(Nc5ccccc5)o4)CC3)c(F)cc2c1=O`, for which the growth is 106% (inactive). Regarding `CC(=O)[C@@H]1CC[C@]2(C(=O)O)CC[C@]3(C)[C@H](CC[C@@H]4[C@@]5(C)Cc6c([nH]c7ccccc67)C(C)(C)[C@@H]5CC[C@]43C)[C@@H]12`, the growth is 43.2% (inactive). The figure for `C=C1C(=O)O[C@H]2[C@H]1CC/C(COC(=O)/C=C/c1cccnc1)=C\CC[C@@]1(C)O[C@@H]21` is 2.83% (active). Consider `CCOC(=O)c1ccc(Nc2ncnc3ccc(NC(=O)c4ccccc4)cc23)cc1`, for which the growth was 69.2% (inactive). As to `COc1cc(C)ccc1Oc1nc(Nc2ccc(N3CCOCC3)cc2)ncc1N=Cc1cc(C(F)(F)F)cc(C(F)(F)F)c1`, the growth is 69.7% (inactive). The figure for `C#Cc1ccccc1NC(=O)c1sc2nc3c(cc2c1N)CCCCC3` is 97.4% (inactive); for `Cc1ccc(C(=O)O)o1` it is 114% (inactive); for `CCCCCOC(=O)c1ccccc1O` it is 102% (inactive). The figure for `Cc1cccc(NC(=O)c2sc3nc4c(cc3c2N)CN(Cc2ccccc2)CC4)c1C` is 26.8% (inactive).

For the compound `COc1ccc(C2C(c3ccccc3)C(=O)N2c2cc(OC)c(OC)c(OC)c2)cc1I` (stereo not given), the growth is -9.86% (active). Under `CC(C)(C)c1ccc2oc(=O)n(SC(Cl)(Cl)Cl)c2c1` stands 102% (inactive).

With `Cc1cccc2nc3c(n12)C(=O)C(=O)c1ccccc1-3`, the growth was 44.9% (inactive).

On to `COc1ccc(-c2cc(C(=O)N3N=C(c4ccc(N)cc4)CC3c3ccc(OC)cc3)c3cc(OC)ccc3n2)cc1` (stereo not given), for which the growth was 16.9% (inactive).

As to `N#Cc1c(-c2ccc(Cl)cc2)cc(-c2cc3ccccc3o2)nc1SCC(=O)c1ccc(Cl)cc1`, the growth was 83.6% (inactive). As to `Cc1cccc(C)c1Nc1nnc(-c2ccc(F)cc2)o1`, the growth is 109% (inactive).

Take `O=C(O)CCNC1CCCCC1`: the growth is 96.3% (inactive).

Take `Cc1cc(C)c(NC(=O)c2sc3nc4c(cc3c2N)CCCCCC4)c(C)c1`: the growth is 66.3% (inactive). Regarding `O=c1[nH]nc(-c2ccccc2)c2sc(NC(=S)Nc3ccc(Cl)cc3)nc12`, the growth was 87.8% (inactive). Under `COc1cccc(C(=O)OCCn2nc3c4c(cccc42)C(=O)c2ccccc2-3)c1O` stands 30% (inactive); under `CN1CCN(C(=O)[C@@]2(C)CC[C@]3(C)CC[C@]4(C)C(=CC[C@@H]5[C@@]6(C)CC[C@H](OC(=O)c7cccnc7)C(C)(C)[C@@H]6CC[C@]54C)[C@@H]3C2)CC1`, 6.97% (active); under `CCC1S/C(=N\N=C(/C)c2ccc[nH]2)N(c2ccccc2)C1=O` (stereo not given), 57.5% (inactive). Consider `Cc1c(Cl)cccc1NC(=O)c1sc2nc3c(cc2c1N)CN(Cc1ccccc1)CC3`, for which the growth is 54.8% (inactive). Turning to `CN1CCN(S(=O)(=O)O[C@@H]2C(=O)N(c3cc4c5ccccc5ccc4c4ccccc34)[C@H]2c2ccc(F)cn2)CC1`, the growth is 79.7% (inactive). For `C=C(C)[C@@H]1CC[C@]2(C(=O)OCCCC[P+](c3ccccc3)(c3ccccc3)c3ccccc3)CC[C@]3(C)[C@H](CC[C@@H]4[C@@]5(C)CC[C@H](OC(=O)C(Cl)Cl)C(C)(C)[C@@H]5CC[C@]43C)[C@@H]12`, the growth is -40% (active). The figure for `OCCNc1nc(NCCO)nc(Nc2ccc(C3=NN(c4ccc(Cl)cc4)C(c4ccc(Cl)cc4)C3)cc2)n1` (stereo not given) is 27.7% (inactive); for `COc1cccc2c1-c1ccccc1C2=O` it is 14.9% (inactive).
